# Compound activity (PubChem)
# ERG-DNA inh: qHTS for Small Molecule Inhibitors of the ERG Ets/DNA interaction; Transcriptional regulator ERG (Homo sapiens), P11308; fluorescence polarization, His-ERG Ets domain / labelled DNA; Potency, µM (titrated, usually from 76.9 µM), inactives show at the top dose FP activity, negative = inhibition, hits mostly inhibitors; 370,000 tested, 0.028% active; AID 624246, 2012; active = well fitted inhibition curve with a large enough effect in the polarisation, with a control signal flat; inconclusive = small, poorly fitted or top-dose-only effect, or effect the other way, or a change in a side signal; inactive = no such curve, though single readings can be large or run the other way; the % refers to the polarisation;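 note: polarization taken with two DNA probes labelled with fluorescein and Texas red; potency is the fitted concentration of half-maximal effect; % of control where 0% means no effect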
#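 His-tagged ERG Ets domain (1 uM in the protein solution; 300mM KCl, 50mM Tris-HCl, 1mM EDTA, 1mM DTT, pH 7.5) received compound, then a probe mix of 5 nM fluorescein-DNA and 100nM Texas-615-DNA. Fluorescence polarization was read for both dyes.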
# PTHR1 agonist: qHTS for PTHR1 Agonists: Primary Screen; AID 743266, 2014; 410,000 tested, 0.075% active; Parathyroid hormone/parathyroid hormone-related peptide receptor (Homo sapiens), Q03431; Potency, µM (doses to about 115 µM), inactives show top-dose activation, usual class: activators; HEK293 GP2 PTHR1 cells, GloSensor cAMP luminescence, 1 h; note: potency is the fitted concentration of half-maximal effect; nearly all actives have a fitted effect of over 55% in size
# Target sequence (Q03431 whole entry, looked up): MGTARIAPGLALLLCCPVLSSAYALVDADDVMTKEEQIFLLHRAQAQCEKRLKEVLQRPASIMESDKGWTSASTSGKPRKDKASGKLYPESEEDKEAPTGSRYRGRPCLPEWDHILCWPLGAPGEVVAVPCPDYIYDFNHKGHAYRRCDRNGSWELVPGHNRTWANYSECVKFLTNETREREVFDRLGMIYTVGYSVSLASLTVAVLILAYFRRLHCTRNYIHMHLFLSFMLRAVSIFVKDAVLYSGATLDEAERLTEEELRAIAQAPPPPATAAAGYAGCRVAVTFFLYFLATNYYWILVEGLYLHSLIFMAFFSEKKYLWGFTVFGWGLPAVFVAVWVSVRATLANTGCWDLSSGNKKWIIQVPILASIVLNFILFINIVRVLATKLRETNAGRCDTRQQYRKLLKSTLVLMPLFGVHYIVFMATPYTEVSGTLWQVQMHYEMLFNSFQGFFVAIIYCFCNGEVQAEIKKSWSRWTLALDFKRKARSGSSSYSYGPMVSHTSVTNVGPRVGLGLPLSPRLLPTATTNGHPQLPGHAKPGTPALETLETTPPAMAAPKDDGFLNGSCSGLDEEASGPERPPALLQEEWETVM
#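 HEK-293-derived GP2 cells expressing PTHR1 and a GloSensor cAMP reporter, 3,000/well, plated overnight, given luciferin plus IBMX (each 0.5 mM as added) for 1 h at 37 °C, then compound for 1 h at 37 °C. Luminescence was read after 15 min at room temperature.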
# PINK1 expr mod: A Quantitative High throughput Screen to Identify Chemical Modulators of PINK1 Expression. PINK1 immunofluorescence, high-content cytometry, 24 h. Potency, µM (series often up to 76.6 µM), for inactives: at the highest dose activation (PINK1 increase), most hits filed as activators. 410,000 tested, 0.2% active; active = well fitted activation curve with a large enough effect; inconclusive = small, poorly fitted or top-dose-only effect; cell line not stated here; note: potency is the fitted concentration of half-maximal effect; % of control where 0% means no effect; nearly all actives have a fitted effect of over 65% in size
#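 Stable cell line, 250 cells/well, 12 h attachment; compounds pinned at 5 concentrations, 24 h; CCCP control. Fixed with nuclear dye, primary antibodies 12 h at 10 degrees C, secondary plus cell stain; laser-scanning cytometer read.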
# 12-LOX inh: Primary qHTS assay for inhibitors of human arachidonate 12S-lipoxygenase (ALOX12): Round 2; Polyunsaturated fatty acid lipoxygenase ALOX12 (Homo sapiens), P18054; Potency, µM (highest dose often 108 µM), inactives show top-dose activity change, negative = inhibition, most hits filed as inhibitors; purified 12hLO, xylenol orange hydroperoxide absorbance; 580,000 tested, 1.1% active; note: potency is the fitted concentration of half-maximal effect; % is set by controls: 0 for no effect and ±100 for the full control effect
#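 Purified human 12hLO (150 nM final) in 25 mM Hepes, 0.01% Triton X-100, pH 7.0 was preincubated 15 min at room temperature with compound. Then 40 uM arachidonic acid was added, 30 min. Hydroperoxide was read by Fe-XO absorbance ratio 573/405 nm.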
# Giardia kill: Small Molecules that selectively kill Giardia lamblia: qHTS | Giardia lamblia trophozoite viability | activity change, % at 7.66 µM, hits read low | 340,000 tested, 0.15% active; in the data active = activity change below about -80%; inconclusive = between about -30% and that limit;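 note: parasites exposed to compound for two days anaerobically before the ATP read; % is set by controls: 0 for no effect and ±100 for the full control effect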
#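 Giardia lamblia trophozoites (100 cells/well) were incubated with compounds for 48 h at 37 deg C under anaerobic conditions. Viability was read as ATP content by one-step luminescence after 15-30 min at room temperature.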
# miR-21 reporter: qHTS Assay for Modulators of miRNAs and/orActivators of miR-21; HeLa miR-21 FLuc reporter, luciferase, 48 h; Potency, µM (highest dose often 38.3 µM), for inactives: top-dose activity change, positive = activation, usual class: activators; 340,000 tested, under 10 active; AID 2288, 2010;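 note: % of control where 0% means no effect; miR-21 action dims this reporter so a rising signal means less miR-21 action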
#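 Using DMEM plus 10% FBS, HeLa miR-21-FLuc cells are incubated with test compounds (final up to about 40uM) for 48 hours; firefly luciferase signal is then imaged following reagent-mediated lysis.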
# * = called active by the depositor; i = inactive; ? = inconclusive; nt = not tested or not shown; [ ] = another dose, or the depositor's remark. Most compounds without a hit are left out; they make up all but 1.3% or so of the library. Unless noted, calls come from the whole dose curve; as a rule, active = well fitted curve in the direction sought with a large enough effect; inconclusive = small, poorly fitted or top-dose-only effect, or another doubt; inactive = no such curve, though single readings can be large; an effect the other way counts as inactive or inconclusive.
SMILES,ERG-DNA inh,PTHR1 agonist,PINK1 expr mod,12-LOX inh,Giardia kill,miR-21 reporter
O=C(Cn1[nH]c(=O)c2ccccc2c1=O)N1CC=C(c2ccccc2)CC1,2%,-30%,-1%,?,25,-10%
CC(=O)C1=C(O)C(=O)N(Cc2ccccc2)C1c1ccc(Br)cc1 (stereo not given),-2%,-18%,4%,11µM*,2,-2%
CC1=C(SCc2ccccc2)C(=O)c2ccccc2C1=O,15%,-24%,-1%,13µM*,1,nt
COc1ccc(CCNC(=S)NC(=O)c2ccc(Br)cc2)cc1OC,4%,-40%,1%,28µM*,-3,-9%
CN(C(=O)C(C)(C)C)[C@H]1C[C@H]2c3[nH]c4ccccc4c3CCN2C(=O)[C@H]1CO,nt,-20%,1%,?,nt,nt
CC1CN(CCOc2ccc(Cl)c(Cl)c2)CC(C)O1 (stereo not given),0%,-9%,6%,0.45µM*,-5,-15%
COc1cc(/C=C2/C(=O)NN(c3cccc(F)c3)C2=O)ccc1OC(=O)c1ccco1,3%,-26%,1%,45µM*,7,-8%
CCSc1nc2c(c(=O)[nH]c(=O)n2C)n1Cc1ccccc1Cl,nt,nt,nt,32µM*,nt,nt
CCOCCCn1cc(C(=O)c2cc(Br)ccc2O)cc(C#N)c1=O,16%,-16%,4%,?,-7,17%
Cc1ccc(S(=O)(=O)NC(=O)C2(C)CCN2C(=O)c2cccc(F)c2)cc1 (stereo not given),nt,i,1%,35µM*,nt,nt
Cn1cnc(S(=O)(=O)NCc2cccs2)c1,-6%,i,-1%,0%,-7,-1%
C[N+](C)(C)CCOC(c1ccccc1)c1ccccc1,nt,nt,nt,0%,nt,nt
Cc1ccc(/C=N/n2cc(-c3ccccc3)[nH]c2=S)s1,-22%,-10%,3%,-31%,10,-21%
Cc1ccc2nc(SCC(=O)c3ccccc3)nc(=O)n2c1,-4%,i,3%,-31%,6,nt
CCCCCNC(=O)C(C1CC1)n1c(=O)c(-c2ccco2)nc2ccccc21 (stereo not given),nt,i,nt,35µM*,nt,nt
Cc1ccc(-c2ccc(C(=O)Nc3ccccc3)o2)c2ccccc12,20%,-54%,3%,-18%,-15,-37%
Cc1nc(C(F)(F)F)ccc1C(=O)N1CCC1(C)C(=O)NS(=O)(=O)c1cccc(Cl)c1 (stereo not given),nt,-23%,1%,?,nt,nt
FC(F)(F)c1ccc(Cl)c(N/N=C/c2cccc(OCc3ccccc3)c2)c1,nt,nt,nt,7.1µM*,nt,nt
Cc1noc(C)c1-c1nc(Nc2ccc(F)cc2)c2ccccc2n1,nt,nt,7%,22µM*,nt,nt
COC(=O)c1cc(Sc2cccc(Cl)c2Cl)ccn1,4%,i,2%,?,33,1%
CCc1nnc(NS(=O)(=O)c2ccc(NC(=S)NC(=O)c3ccc(F)cc3)cc2)s1,-21%,-28%,0%,22µM*,-4,-5%
CCSc1ncc(Cl)c(C(=O)Nc2sc3c(c2C(=O)NCc2cccnc2)CCCC3)n1,nt,i,11µM*,24%,13,-3%
